{"source": "PubChem BioAssay (NCATS)", "note": "Several values for one entry are separate records, joined by “and”; a condition that tells them apart may be missing. Equal entries are not always repeated. Results filed as inconclusive are left out. Entries that show only a call come without a potency. Values without a mark were called inactive. Activity calls are given as the source filed them. Calls follow the shape of the dose curve; as a rule, active = well fitted cell-killing curve with a large enough effect; inconclusive = small, poorly fitted or top-dose-only effect, or effect the other way; inactive = no such curve, though single readings can be large or run the other way. Potency is read from the fitted curve at half-maximal effect."}
{"test": "Viability qHTS for spleen associated tyrosine kinase inhibitor (SYKi) drug resistant MV4-11 cells (AID 1963824); also: nearly all actives have a fitted effect of over 35% in size", "conditions": "SYKi-resistant MV4-11 viability, CellTiter-Glo, 72 h; series mostly up to 45 µM", "outline": "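SYK inhibitor-resistant MV4-11 AML cells, 500 per well, added to predispensed compounds and incubated 72 hr at 37 C, 5% CO2. Viability measured by CellTiter-Glo luminescence after 10 min at room temperature.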"}
{"compound": "N#Cc1ccc2[nH]c(O)c(-c3ccc(CN4CCOCC4)cn3)c2c1", "Potency": "inactive"}
{"compound": "FC(F)(F)c1nnc2c(Sc3ccccc3)nc3ccc(Cl)cc3n12", "Potency": "0.731 µM (active)"}
{"compound": "CCOC(=O)N1CCC(N2CCC[C@@H](NC(=O)c3ccccc3C)C2)CC1", "Potency": "14.6 µM (active)"}
{"compound": "O=C(O)CC1CCC(c2ccc(-c3ccc4nc(C(=O)NCc5ccc(OC(F)(F)F)cc5)cn4c3)cc2)CC1", "note": "(centres undefined)", "Potency": "inactive"}
{"compound": "Nc1c(CC(=O)O)cccc1C(=O)c1ccc(Br)cc1", "Potency": "inactive"}
{"compound": "Nc1nc(N)c(N=O)c(OCC2CCCCC2)n1", "Potency": "8.2 µM (active) and 8.33 µM (active)"}
{"compound": "COc1ccnc(CCc2nc3ncccc3[nH]2)c1", "Potency": "inactive"}
{"compound": "COc1cc(CCc2cc(NC(=O)c3ccc(N4CC(C)NC(C)C4)cc3)n[nH]2)cc(OC)c1", "note": "(centres undefined)", "Potency": "1.03 µM (active)"}
{"compound": "N#Cc1cc(F)cc(-c2nc(-c3ccccn3)no2)c1", "Potency": "inactive"}
{"compound": "Cc1cc(F)ccc1-c1nc(NCCN=C(N)NC#N)nc2c1ccc(=O)n2-c1c(F)cccc1F", "Potency": "14.6 µM (active)"}
{"compound": "CC(C)c1cccc(C(C)C)c1NC(=O)Nc1ccc(Sc2ccc([N+](=O)[O-])cc2)cc1", "Potency": "5.17 µM (active)"}
{"compound": "COc1ccc(C2(CNC(=O)c3ccc(NC(=O)c4ccco4)cc3)CCOCC2)cc1", "Potency": "inactive"}
{"compound": "COc1cccc(OC)c1-c1ccc(C[C@H](NC(=O)c2c(Cl)cccc2Cl)C(=O)O)cc1", "Potency": "inactive"}
{"compound": "COCCCNCC1COc2ccccc2O1", "note": "(centres undefined)", "Potency": "inactive"}
{"compound": "O=C(Nc1nc2ccccc2n1CCc1ccccc1)c1ccccc1", "Potency": "inactive"}
{"compound": "COc1ccc(CCCN2CCC(COC(c3ccccc3)c3ccccc3)CC2)cc1", "Potency": "10.3 µM (active)"}
{"compound": "CCCOc1ccccc1-c1nc2n[nH]nc2c(=O)[nH]1", "Potency": "inactive"}
{"compound": "O=C(O)[C@H]1Cc2ccccc2CN1", "viability, % of control": "101% [at 4.97 µM]"}
{"compound": "CCNC(=O)Nc1ccc(-c2nc3c(c(N4CCOC[C@@H]4C)n2)CCN(c2ncccn2)C3)cc1", "Potency": "0.164 µM (active)"}
{"compound": "Cc1cc(Nc2ncc3cc(-c4c(Cl)cccc4Cl)c(=O)n(C)c3n2)ccc1F", "Potency": "0.517 µM (active)"}
{"compound": "CCN(CC)Cc1ccc(C(=O)N(CCc2ccccc2OC)[C@@H]2CCNC2)cc1", "Potency": "3.17 µM (active)"}
{"compound": "O=C1N(CC2CCCCN2)CCN1c1ccccc1", "note": "(centres undefined)", "Potency": "inactive"}
{"compound": "CC(=O)SCC(=O)c1ccc(NS(=O)(=O)c2ccc(OCCCN(C)C)cc2)nc1", "Potency": "2.91 µM (active)"}
{"compound": "FC(F)(F)Oc1ccc(-c2ccc3nnc(C(F)(F)F)n3c2)cc1", "Potency": "inactive"}
{"compound": "CC[C@H]1OC(=O)C[C@@H](O)[C@H](C)[C@@H](O[C@@H]2O[C@H](C)[C@@H](O)[C@H](N(C)C)[C@H]2O)[C@@H](CCN2C[C@H](C)C[C@H](C)C2)C[C@@H](C)C(=O)/C=C/C(C)=C/[C@@H]1CO[C@@H]1O[C@H](C)[C@@H](O)[C@@H](OC)[C@H]1OC", "Potency": "inactive"}
{"compound": "COC(=O)c1cc(S(N)(=O)=O)ccc1OC", "Potency": "inactive"}
{"compound": "CCOC(=O)N1CCC(NCCNC(=O)c2ccccc2C)CC1", "Potency": "inactive"}
{"compound": "O=C1NC(=Nc2ccccc2F)S/C1=C\\c1ccc(C(=O)O)cc1", "Potency": "inactive"}
{"compound": "CCOC(=O)N1CCC(CN(Cc2ccc(Cl)cc2)Cc2ccc([N+](=O)[O-])s2)C1", "note": "(centres undefined)", "Potency": "16.4 µM (active)"}
{"compound": "O=C(c1ccccn1)c1cnn2c(-c3ccncc3)ccnc12", "Potency": "inactive"}
{"compound": "Cc1nc(NC(=O)N2CCC[C@H]2C(N)=O)sc1-c1ccnc(C(C)(C)C(F)(F)F)c1", "Potency": "11.6 µM (active) and 16.6 µM (active)"}
{"compound": "CN[C@H](CNC(=O)N1CCC[C@@H]([C@@H](OCCNC(=O)OC)c2cccc(Cl)c2)C1)C[C@H]1CCCOC1", "Potency": "inactive"}
{"compound": "C(#Cc1cccc(CN2CCOCC2)c1)CCN1CCCCC1", "Potency": "inactive"}
{"compound": "CCc1cc(CN2CC(C(=O)O)C2)sc1-c1noc(-c2ccc(Oc3ccccc3)cc2)n1", "Potency": "inactive"}
{"compound": "CCOCc1cc(OC)c(-c2ccc(C[C@H](NC(=O)c3c(F)cccc3F)C(=O)O)cc2)c(OC)c1", "Potency": "inactive"}
{"compound": "CN(C)c1ccc(C2O[C@@H](c3ccccc3)C[C@H](c3ccccc3)O2)cc1", "note": "(some centres undefined)", "Potency": "inactive"}
{"compound": "CNC(=O)c1cnn(-c2nc(N)c3ncn([C@@H]4O[C@H](CO)[C@@H](O)[C@H]4O)c3n2)c1", "Potency": "inactive"}
{"compound": "C[C@@H](NC(=O)C(=O)c1c[nH]c2ccc([N+](=O)[O-])cc12)c1ccccc1", "Potency": "4.11 µM (active)"}
{"compound": "CC(C)(C)C1CCN(C(=O)n2ncc(C(O)(c3ccccc3)c3ccccc3)n2)CC1", "Potency": "8.2 µM (active)"}
